Compound activity deposited in PubChem BioAssay by several laboratories.
PfG6PD inh – PfG6PD (Plasmodium falciparum) enzyme inhibition; PfGluPho enzyme, NADPH resazurin-diaphorase fluorescence; inhibition, % at 20 µM; 0.78% of 350,000 active; AID 504690;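 active means inhibition reaching at least a set limit at 20 µM in the primary screen, cut at about 59% in these data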;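 further: 0% = DMSO wells with substrate and 100% = DMSO wells lacking glucose-6-phosphate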
H9c2 protect – modulators protecting cardiomyocytes from myocardial damage | 0.63% of 360,000 active | protection from H2O2 cell death, % at 20 µM | H9c2 cardiomyocytes, H2O2 injury protection, ATPLite, 2 h;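 active means compounds giving at least 50% protection of heart cells from peroxide-induced death in the single-dose screen, raw or plate-pattern-corrected value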;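 further: 0% = DMSO wells with peroxide and 100% = DMSO wells without peroxide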
M18AAP inhibitor – blocks P. falciparum M18 aspartyl aminopeptidase; 1.2% of 290,000 active; inhibition, % at 7.35 µM; recombinant PfM18AAP, H-Glu-NHMec fluorogenic cleavage; AID 1822;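 active means inhibition above the campaign mean inhibition over all tested compounds plus 3 SD, cut at about 28% in these data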;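 further: 0% = plate median of test compound wells and 100% = 2 mM ZnCl2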
ALR inh – inhibitors of human sulfhydryl oxidase ALR; purified ALR, DTT oxidation, H2O2 HRP-luminol luminescence; 3.8% of 290,000 active; P55789; inhibition, % (test concentration not listed);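 active means mean replicate inhibition above about 79%, with every replicate also reaching it, limit read from the data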
Target sequence (P55789 whole entry, looked up): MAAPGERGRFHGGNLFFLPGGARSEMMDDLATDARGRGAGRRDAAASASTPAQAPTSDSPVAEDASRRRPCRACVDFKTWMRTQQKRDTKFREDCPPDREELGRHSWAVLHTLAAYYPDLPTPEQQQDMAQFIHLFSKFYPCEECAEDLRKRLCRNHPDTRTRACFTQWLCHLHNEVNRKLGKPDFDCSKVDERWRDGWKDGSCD
PHOSPHO1 block – PHOSPHO1 (human) inhibition; AID 1565; 1.1% of 290,000 active; Q8TCT1; inhibition, % at 13.3 µM; recombinant PHOSPHO1, absorbance phosphatase assay; in the data active means inhibition above about 60%
Target sequence (Q8TCT1 whole entry, looked up): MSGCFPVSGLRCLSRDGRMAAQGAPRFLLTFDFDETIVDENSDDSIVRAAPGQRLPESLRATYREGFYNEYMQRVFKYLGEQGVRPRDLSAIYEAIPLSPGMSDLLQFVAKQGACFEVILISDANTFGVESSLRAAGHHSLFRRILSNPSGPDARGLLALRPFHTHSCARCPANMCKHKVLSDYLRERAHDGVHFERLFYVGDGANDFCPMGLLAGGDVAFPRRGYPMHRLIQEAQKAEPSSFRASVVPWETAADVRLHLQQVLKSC
* = called active by the depositor; ? = inconclusive; . = no result given. This is a sample that favours compounds with a hit; in the whole collection about 5.6% have one here.

SMILES | PfG6PD inh | H9c2 protect | M18AAP inhibitor | ALR inh | PHOSPHO1 block
Cn1c(SCC(=O)NC(=O)NCc2ccco2)nnc1-c1ccccc1 | -19 | 22 | 12 | 2 | 64*
COc1ccc(C2=CCCC2)c(OC)c1 | 15 | 0 | . | . | .
CC1=C(C)CS(=O)N(c2ccc(S(N)(=O)=O)cc2)C1 (stereo not given) | 56 | 1 | 30* | 73 | -52
COc1ccc(Br)cc1C(=O)Nc1ccccc1N1CCCC1 | 7 | -10 | . | 26 | .
CC(=O)Nc1ccc(S(=O)(=O)NNC(=O)COc2cc(C)ccc2C(C)C)cc1 | 9 | 1 | -2 | 99* | -26
CC(CN1CCN(c2ccccc2)CC1)c1ccccc1 (stereo not given) | -5 | -1 | 1 | 98* | 35
CC(C(=O)Nc1cc(Cl)cc(Cl)c1)N1CCCC1 (stereo not given) | -11 | 7 | 6 | . | 33
Oc1ccc(Cl)cc1C=Nc1ccc(Br)cc1 | 0 | 50* | -15 | -2 | 8
Cc1ccc(-c2c[n+](Cc3ccc(Cl)cc3)c3n2CCC3)cc1 | -5 | -10 | -8 | -8 | 8
CC12CCC(=O)N1C(C(=O)Nc1cc(Cl)ccc1N1CCCC1)CS2 (stereo not given) | 10 | -6 | . | 86* | .
O=S(=O)(Nc1ccc(N2CCCCC2)cc1)c1ccccc1 | 2 | 2 | 19 | 61 | 7
COc1ccc(-c2cc3ccc(O)cc3oc2=O)cc1OC | -12 | 4 | 7 | 99* | -5
O=C(Nc1cccc(-c2nc3cccnc3s2)c1)c1ccco1 | 3 | 70* | 13 | . | -10
COc1cc(NS(C)(=O)=O)ccc1Nc1c2ccccc2nc2ccccc12 | -8 | -42 | . | 99* | .
Cc1noc(C)c1NC(=O)N(C)C[C@H]1Oc2ccc(NC(=O)Nc3ccccc3)cc2C(=O)N([C@H](C)CO)C[C@@H]1C | 14 | 5 | . | . | .
O=C1CN(C(=O)C2CCC(=O)N(CCc3ccc(Cl)cc3)C2)CCN1 (stereo not given) | -7 | 1 | 0 | -16 | 13
O=C(NC(=S)NNC(=O)c1ccco1)c1ccccc1 | 7 | 7 | 9 | 88* | -146
O=C(NNc1cccc(Cl)n1)C(F)(F)F | 18 | -2 | 27 | 47 | 16
Cc1n[nH]c(=O)n1-c1cccc(C(F)(F)F)c1 | 5 | -2 | -12 | -8 | 36
COCCNc1nc(Nc2ccc(C#N)cc2)c2sccc2n1 | . | 2 | . | . | .
CC(C)(C)C1=CC=C(C(C)(C)C)C(=O)C1=O | . | . | 14 | 0 | 67*
CC(C(=O)OCC(=O)c1ccc([N+](=O)[O-])cc1)N1C(=O)C2C3C=CC(C3)C2C1=O (stereo not given) | 35 | -7 | 23 | 52 | 10
COC(=O)c1cc(C(=O)Nc2nnc(CC(C)C)s2)cc([N+](=O)[O-])c1 | -18 | -6 | -2 | 0 | 2
CCN1C(=S)SC(=O)C1=C1C=C(C)N(Cc2ccco2)C(C)=C1 | 28 | -19 | 0 | 99* | 66*
CC(=O)Nc1ccc(C(=O)N2CCCCC2c2cc(C(=O)Nc3ccccc3Cl)no2)cc1 (stereo not given) | . | -6 | . | . | .
SMILES | PfG6PD inh | H9c2 protect | M18AAP inhibitor | ALR inh | PHOSPHO1 block
Cc1noc(C)c1COC(=O)c1ccc(F)c(S(=O)(=O)N2CCOCC2)c1 | 0 | -7 | . | . | .
COc1ccc(-n2nc(C(=O)O)cc2-c2ccccc2)cc1 | 5 | 3 | -1 | -5 | .
Cc1nnc2sc(SCC(=O)Nc3ccc(Cl)cc3)nn2c1=O | 7 | 4 | 10 | 93* | -35
COC(=O)[C@H](CC(C)C)NC(=O)Cn1cnc2c(SC)nc(N)nc21 | 2 | 14 | . | -1 | .
Cc1ccc2c(c1C)NC(C(=O)O)C1CC=CC21 (stereo not given) | -9 | -2 | . | -18 | 62*
COc1ccccc1C(C)NC(=O)c1cc(=O)[nH]c2ccccc12 (stereo not given) | -8 | -6 | 4 | 0 | -1
Cc1ccccc1N(CC(=O)Nc1ccc(S(=O)(=O)N2CCOCC2)cc1)S(C)(=O)=O | 0 | -4 | 3 | 0 | 63*
CN(C)Cc1c(O)ccc2c(=O)c(-c3ccc(Cl)cc3)coc12 | -9 | 2 | -11 | 11 | -11
CC(C)(C)c1csc(NNC(=O)c2ccc(Br)cc2)n1 | 13 | 55* | -2 | . | -17
COC(=O)c1cn(C(=O)c2cccc(C)c2)c2ccccc12 | 16 | -7 | -1 | -25 | -3
O=C(C1CCCN(Cc2ccccc2[N+](=O)[O-])C1)N1CCCCC1 (stereo not given) | -2 | 8 | 3 | -3 | 44
CCN=C1Sc2nc3ccc(OCC)cc3cc2CN1CCOC | -16 | 3 | -2 | -56 | 72*
CN(C)S(=O)(=O)c1ccc(C(=O)NCCN2C(=O)S/C(=C\c3cccnc3)C2=O)cc1 | 8 | 23 | 8 | -4 | 30
O=C(C1CCC(Cn2c(=S)[nH]c3ccccc3c2=O)CC1)N1CCOCC1 (stereo not given) | -14 | 6 | 8 | 83* | 2
Cc1ccc(C(=O)N/C(=C/c2ccco2)C(=O)Nc2cccc(C(=O)O)c2)cc1 | 12 | . | 30* | ? | 14
CCc1nnc(NC(=O)c2ccc3ccccc3n2)s1 | 10 | 4 | 13 | . | -100
O=C(CCn1c(=S)[nH]c2ccccc2c1=O)N1CCOCC1 | 10 | 9 | 10 | 85* | 16
CCn1c(C)c(C(C)=O)c(N2CCN(c3ccccc3)CC2)nc1=S | -2 | 2 | 15 | 97* | 30
O=C(O)c1ccc(OS(=O)(=O)c2ccc(Cl)s2)cc1 | -21 | -2 | . | . | .
Cc1ccc2cccc(N=Cc3c(C)[nH]n(-c4ccccc4)c3=O)c2n1 | -4 | 63* | 5 | 1 | 1
NC(=O)c1cc(N)ccc1N1CCCC1 | 50 | -4 | 9 | 83* | 7
O=C(CCNC(=O)C1CCN(S(=O)(=O)c2ccc(F)cc2)CC1)NCCc1ccc(Cl)cc1 | -6 | -3 | 4 | -18 | 64*
Cc1ccc(OCC(=O)OCC(=O)Nc2ccc3c(c2)OCO3)cc1C | 6 | -3 | . | -4 | .
Cn1c(SCC(=O)c2cc(Cl)c(Cl)s2)nnc1-c1ccco1 | 36 | 5 | 5 | 98* | 10
CC(=O)O[C@@]1(C)C[C@@H](O)[C@]2(O)C=CO[C@@H](O[C@@H]3O[C@H](CO)[C@@H](O)[C@H](O)[C@H]3O)[C@@H]21 | -9 | 4 | . | 9 | .
